The full ranking holds about 59,000 sequences; the median of the read-out is about -0.00055, and the lowest 2% start at about -2. Shown is part of a subset that was picked to be rich in the lowest values.
Test: Identification of proteins required for the processing of the EWS-FLI1 nascent transcript;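 further: robust z of luciferase light less the median z of siRNAs with the same seed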
Details: TC32 Ewing sarcoma NR0B1-luc vs CMV-luc (EWS-FLI1 target promoter against control promoter), 48 h; screened at 20 nM (by protocol)
In short: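 Readout: OneGlo luminescence, 48 h post-transfection, TC32-NR0B1-luc vs TC32-CMV-luc in parallel. siRNA 20 nM final, RNAiMax lipid, 600 cells/well; z-score-MAD transformed, then seed-adjusted.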

| Sequence | seed-corrected z-score |
| --- | --- |
| ACAAUGGAAAGCACCUUCC against RINL | 0.198 |
| UCCAUUACAAUCGACCUUU against PROK2 | -0.664 |
| UAUCUCCUCAGCUAAUUCG against SLC17A8 | 0.0229 |
| UUCUAGAUUAUUAUAGGAC against LRFN5 | -0.0413 |
| UAGAGGCACCGAGUCAACG against DBF4B | 0.153 |
| UACUACACUAUUCUUCAGG against TADA1 | -0.3 |
| AUUGUUUGUGGUAUUGUAG against CRHR1 | 0.211 |
| GAUGGAGGUGCCAUGGUUG against ZSWIM3 | -0.304 |
| AUUGUAACCAGUCACGUAC against FLRT3 | 0.235 |
| UUUGCAAUGACACGAAGCC against APOL4 | 0.249 |
| UGAACUCCUCUGCAUAUUC against HLA-F | 0.183 |
| UUAGGUAACGGAAACGGGC against LDHC | 0.562 |
| UUAGAUUUCUCCCUCGGUG against ZNF136 | -0.576 |
| AAGGGUAUCUGAGUCCUUG against RC3H2 | -0.0262 |
| UUCCUCAUGAGCACCAUCC against TEDDM1 | 0.185 |
| UCAGUAUGAAGAGCAACAG against MCM2 | -0.317 |
| AGUUAUAUCAGUCGUGAUC against FERMT2 | 0.187 |
| UACGAAUCAAACCAAGAUC against RASGRP3 | -0.4 |
| UCUUAUGUUGGUGUUGUUC against SMOC1 | 0.0653 |
| AGACAGAUGCGUUUGAUUC against PYDC2 | 0.835 |
| UUAGCAUUCCUGGAAUCCG against EIF5B | -2.11 |
| UCAUUCAUCAGGUUCAUGC against TPD52L1 | 1.32 |
| UCAUUAGACAUAACAUUGC against ALG13 | 0.117 |

| Sequence | seed-corrected z-score |
| --- | --- |
| UUCCAGGUCACCAACCACC against IFITM5 | -0.607 |
| UAUUUCACGUCGAUAGAGC against TMEM106B | -2.63 |
| UUAGAAUCGACCGGCAUUC against KIT | 0.106 |
| AAAUCGAUGAGAAACCUGC against KAT6A | 0.325 |
| UAUUAUUGAUGCGACAUCC against CNGB3 | 0.631 |
| ACUCUUUUUAAGGUGCUUC against DTX1 | -3.91 |
| AGAGUUGUCAGAAGGGCGG against NCR2 | -5.82 |
| ACUAGUACUGGGAAGGUCC against CDKN1C | -2.28 |
| UUCUUGGUAAGAUCGAGAG against RNF43 | -2.77 |
| UCCCAUUGAAAGCAUAUCC against TSHR | -1.47 |
| UCUCAGGACUUAUAGCUGG against CEACAM3 | 0.106 |
| UUGGGAGCGAUAACACGAC against C19orf53 | -0.418 |
| UUCAGUUCGUAAUCUCUCU against FLOT1 | 0.706 |
| UUCUCUAGGAUGGAAAACC against LOC728752 | 0.253 |
| UUAGUCCAGAGGUUUCAUC against PCAT18 | -0.77 |
| UUCAGUUCUAGAGGUCUGC against TMEM53 | -0.0791 |
| UUUAAUGUCCCAGUCCUCG against TMEM160 | 0.858 |
| UAUCUUCUCACUAACACUC against PEX12 | 0.599 |
| AAAAGUAUCAGCAGAAGUC against GPR156 | -0.243 |
| UCCGGAUAUACUGUGCUUC against PCMTD2 | 0.0601 |
| AUCGUCUUGACUGUGGUCC against CEACAM1 | -0.766 |
| UAGCCUAUCAAUGAAACCU against ZNF222 | 0.694 |
| UUAAUAAGACUUCAAGAUG against MYOCD | 0.454 |

| Sequence | seed-corrected z-score |
| --- | --- |
| AAGCUUUAUACUUUCCACC against OR7G3 | -0.496 |
| AAAGUGCCCAAAACGAUGG against ATP2B3 | 0.438 |
| UGACCGAUGACAGGUAUCU against MRGPRX3 | -0.02 |
| UCCGGAAUGUCGAUGCCCU against DUX5 | -0.471 |
| AGGAGACUCAGCUUGAUCC against SPATA45 | -2.01 |
| AAUCUGUCUGUAGGUAUCC against TBC1D22B | -0.38 |
| ACUGGAACAAGAACCGUCC against PDIA5 | 0.508 |
| UCGGUUGCGAAUCAGAAUC against NOTCH2 | -2.01 |
| ACGGUUUCAAUAUCUAACG against FAM160B1 | -14.4 |
| UAUCAUUGCGUGUUGCUGC against BBOF1 | 0.0553 |
| UAUAGUAAAGCCCAGACGG against CNTNAP3 | -2.74 |
| UGAUUAACCAGUACUGAUG against C5orf42 | 0.83 |
| AGAUCUACUACAGCCGUUC against RARS2 | 0.391 |
| UAGAGUUCCAGCUAGGGUG against CTRL | -0.507 |
| AAUGCGAUUAUUGUCUGUC against CCT3 | 0.0264 |
| UGGUUUUAGAGGAAUAGGG against SLC51A | -0.953 |
| AUCGGUAGCAGUGAACAUG against LPP | -0.942 |
| UUCUGGAGCAGACCUGUCC against DKK4 | 0.057 |
| UACGUACUCAUUCUUCAGG against CMC2 | -0.986 |
| UUGGACAUGAUGAAAUUCC against EML3 | 0.0247 |
| UUAUGGAAUGUCGUUUUCC against FAM228A | 0.0891 |
| UUAGAGAAUAUGCCCAUGA against FGD3 | -1.11 |
| AUCCGGAUCAUCGAGUCUG against ATP1B4 | -0.782 |

| Sequence | seed-corrected z-score |
| --- | --- |
| AUAAUACCAACUCAAAUGC against FRRS1L | 1.1 |
| ACAGUUAAGACACCACUCC against FXN | 1.1 |
| UUUUCGGUAACUCUGCGUG against SPEN | -0.638 |
| UAUGUUGUCACUAGUCAGC against PNPLA7 | -0.38 |
| ACAAUUUCAAGCUCCUGUC against MAGOHB | -1.58 |
| UUAGAUACUCUGCAGGAUG against EPHA5 | 0.46 |
| UACGUUAGUUUUGACACGC against RALY | -0.653 |
| UUUCUUAUCUCUGUUGUUC against CRCP | 0.4 |
| ACAGUUGCAACUUCCAUGC against KCND2 | -2.77 |
| UCUCGAACCUGGAGAAUGC against FAM109B | 0.134 |
| UGUAGUAGAACUUCCUGGG against HS6ST1 | -1.42 |
| UGAUCUCCAAUCACAUGCC against ARFGEF2 | -0.117 |
| UGAGUUUCGAGAGCACAGU against MID1IP1 | -3.02 |
| UGGGUUGUAGAGAUCUACC against AKAP4 | 0.156 |
| UUUGUCUCUGCGGAGGUUC against EIF3D | -0.479 |
| AAUCUCACAGGUGAAGUGG against OR2S2 | -0.14 |
| AAAUUUCACAGGUAAUAUG against OR13D1 | -0.485 |
| UAUGGAGCAGGUAAUAGAG against ZNF311 | 0.514 |
| UUAUAAAUCCCUUUCACCG against CASP9 | -0.324 |
| AUACUCCACACCACAAAGC against LTB4R | 0.354 |
| UCCGUUCAUAGUCUUCUCC against CSPP1 | -2.12 |
| UUGGGUUUCGGACCUCUCU against CBX7 | 0.219 |
| AAGGUAACCAGCUCGAUGG against RPL7AP27 | -0.369 |

| Sequence | seed-corrected z-score |
| --- | --- |
| UUCUGCUUUGCAUAUCUCC against POU5F1 | -2.72 |
| UUUCUGCUUGUAUCUGCCC against C1QC | -2 |
| UUAGGUCUCUGAAGUUUUC against NUTM2A-AS1 | -0.188 |
| UUCGCAAUGUUGGUUCACC against TEX15 | -0.211 |
| UGUAGUGACAUCUCCGCCU against MCFD2P1 | 0.515 |
| AUGUUUUCGCUGGAGUUGG against SSBP4 | 0.9 |
| UCCAUUGCAAUUGUGCCCA against MAGEA4 | -0.0267 |
| UAGUGCACCACGCAGGUCU against FKBP1A | 0.92 |
| UCCAGUUGUAGUUCGGCAG against KISS1 | -2.32 |
| UUCCUUACCAUCAGGCAAG against DAP3 | 0.589 |
| UAUGUGCUUACUAGGGUCA against SSR3 | -0.244 |
| UUCUCGUUGAUGCGGCUCC against ASB1 | -2.16 |
| AAUAGUUAUUUUGUUGAGC against C6orf52 | -0.622 |
| UAUGUUGUGCGGCUCUCCC against SOX15 | -2.31 |
| UUGCCGUAUAGGUAGUUUG against NPTX2 | -0.552 |
| UUCUUAUCAGCAGCUAGUC against CKAP5 | -2.74 |
| UUACAUUCUGAGCCCAUCC against HTR7 | -0.311 |
| UCCUGCUACAUUUACAUCG against FERMT1 | -3.31 |
| UAGUGCUUAUCCUAGAAUC against KLK8 | 0.915 |
| AAAUGGUCCAGAAUCCAGC against FOXN2 | 0.634 |
| AAACUGGUCAUCAUCCACC against SIKE1 | 0.42 |
| AAAGUAGGACGAGAUGCCG against DDX51 | 1.06 |
| UAGGUAACUAUUUCUUCUC against CHURC1 | 1.33 |

| Sequence | seed-corrected z-score |
| --- | --- |
| UCUGCGGAAACUUUGGUGG against CDH11 | -0.023 |
| UUUGUUACUUUGUCCAUUC against ARMC9 | -0.253 |
| AUUGAGGUAGGAGCCGUCG against FGFRL1 | -2.32 |
| AAGCUUGUAAGUAUAGACG against SF3B3 | -2.14 |
| AGAGUUAAAACUGGAGGCG against POU2F3 | 0.349 |
| UGUCCAUGAAAUUUCUCUG against ARL2BP | 1.12 |
| UUCCUCGUAGGUCCACUCG against ARID3C | -0.393 |
| UCAUCUUCUCCAACUUUUC against GINS2 | 0.362 |
| UGCUAGACAAUUCCACUUC against SLX4 | -1.39 |
| UUAGGUGCGCGGCUAACUG against COL9A3 | -2.65 |
| UCAUAUACAGCAAACGGGC against RHOJ | -0.695 |
| UCUUUAUCAAAUCUGAGUG against FANCC | 0.127 |
| AAAGGUCCCAGAGUACAUG against SLC25A20 | 0.174 |
| UAUCCUAAAAUCGCUGUUG against ARNTL2 | -0.114 |
| UACAAGAUUAUAGGCGGUC against TRAPPC11 | 0.0691 |
| UUAUUUUGAAUAGCCUUCC against SERBP1 | 1.09 |
| UAAGCUUUUAUUGUGAAUG against GRP | -2.97 |
| UUAGGCUUAUUUCCCGCUC against BTN3A2 | -0.656 |
